Unmarked numbers belong to inactive results. Calls come from the whole dose curve; as a rule, active = well fitted activation curve with a large enough effect in the repeat runs; inconclusive = weak or mixed curves; inactive = flat fitted curve, though single readings scatter.
% is set by controls: 0 for no effect and ±100 for the full control effect.

The experiment can be described thus: Caspase-3/7 induction in CHO-K1 cells by small molecules, qHTS assay (AID 1346980). Note: nearly all actives have a fitted effect of over 15% in size. The note with it: CHO-K1 caspase-3/7 induction, Caspase-Glo luminescence, 17 h; series mostly up to 92.4 µM; caspase-3/7 activation: at the top concentration. The text has this:
National Center for Advancing Translational Sciences [NCATS]
NIH Chemical Genomics Center [NCGC]
U.S. Environmental Protection Agency [EPA]
National Institutes of Environmental Health Sciences [NIEHS]
National Toxicology Program [NTP]
Apoptosis is a process of programmed cell death and plays a central role in the development of multicellular organisms. It is a highly regulated process and induces cell death by activating caspases, which are the members of cysteine aspartic acid-specific protease (caspase) family. Caspases involved in apoptosis are classified by their mechanism of action as initiator caspases (caspase-2, -8, -9 and -10) and executioner caspases (caspase-3, -6, and -7). Inhibition of apoptosis results in number of cancers, autoimmune diseases, inflammatory diseases and viral infection. To identify small molecule compounds that induce apoptosis, a homogeneous, luminescent Caspase-Glo 3/7 assay was used. Wild type CHO-K1 cells were used to screen Tox21 libraries for identifying caspase-3/7 activity inducers.
CHO-K1 cells were dispensed at 1,500 per well in 5uL of culture medium into white solid bottom 1536-well plates (Corning Life Sciences, Corning, NY) using a Multidrop Combi (Thermo Scientific, Waltham, MA) dispenser. The assay plates were incubated at 37 C and 5% CO2 for 5hr, and then 23nL of compounds dissolved in DMSO and positive control were transferred using a Pintool station (Wako, San Diego, CA). The assay plates were incubated at 37C and 5% CO2 for 17hr. For caspase-3/7 activity read, 4uL of Caspase-Glo 3/7 reagent (Promega Corporation, Madison, WI) was added to each well of the assay plates using Flying Reagent Dispenser (FRD, Aurora Discovery, San Diego, CA) and incubated the assay plates at room temperature for 30min. The luminescence signal was quantified using a ViewLux plate reader (Perkin Elmer, Shelton, CT).
For orientation: Quantitative high-throughput screening tests each substance at several concentrations.
For the molecule `CCOC(=O)NC(C)(C)Cc1ccc(Cl)cc1`, the “caspase-3/7 activation” value is 2.22% [at 42.5 µM]. To `Oc1ccc(Cc2ccc(O)cc2)cc1` belongs -1.37%. The same measure for `COC(=O)[C@@H](N)CCCN/C(N)=N/[N+](=O)[O-]`: 0.614% [at 42.5 µM]; for `C=C(C)[C@H]1CN[C@H](C(=O)O)[C@H]1CC(=O)O`: -0.253% [at 42.5 µM]; for `CCN[C@@H](C)Cc1cccc(C(F)(F)F)c1`: -0.018% [at 42.5 µM]. The same measure for `COC[C@@H](NC(C)=O)C(=O)NCc1ccccc1`: 1.56% [at 42.5 µM]. Regarding `C(COCC1CO1)OCC1CO1` (stereo not given), the “caspase-3/7 activation” value was 0.966%.

For `CC#Cc1cc(C)nc(Nc2ccccc2)n1`, the “caspase-3/7 activation” value was -0.413%.

Regarding `Cc1ccc(Cl)c(O)c1`, the “caspase-3/7 activation” value is -0.291% [at 42.5 µM]. The same measure for `CN(CCO)CCO`: 1.03%; for `c1cncc([C@@H]2CCCCN2)c1`: -1.21%; for `NNCc1ccccc1`: -3.99%. To `CCN(CC)C1CCCCC1` belongs 0.384%; to `CCCCCCCCSC(=O)Oc1cc(Cl)nnc1-c1ccccc1`, -0.0547%. `COC1=CC(=O)O[C@@H](/C=C/c2ccccc2)C1`: the “caspase-3/7 activation” value is -4.33%. As to `ClCOCCl`, the “caspase-3/7 activation” value is 0.314%.

Regarding `CN1COCN(Cc2cnc(Cl)s2)/C1=N\[N+](=O)[O-]`, the “caspase-3/7 activation” value was 0.0894%. Regarding `CCCC(C)(COC(N)=O)COC(N)=O`, the “caspase-3/7 activation” value was -1.01%. With `CN(C)CCc1c[nH]c2cccc(OP(=O)(O)O)c12`, the “caspase-3/7 activation” value was -1.36%.

On to `N#CC(Br)(Br)C(N)=O`, for which the “caspase-3/7 activation” value was 2.63%. Turning to `CCCC[N+](=O)[O-]`, the “caspase-3/7 activation” value was 0.173%.

Regarding `C=CCc1cc(OC)c2c(c1)OCO2`, the “caspase-3/7 activation” value was 1.12%. The same measure for `CC(C)(C)NC[C@H](O)c1ccc(O)cc1Cl`: -0.234% [at 42.5 µM]; for `C=CCN1CC[C@]23CCCC[C@H]2[C@H]1Cc1ccc(O)cc13`: 1.6% [at 42.5 µM]; for `CC(C)[C@]12CC(=O)[C@H](C)[C@H]1C2`: 0.91%. The same measure for `CCC1(c2ccccc2)C(=O)N(COC)C(=O)N(COC)C1=O`: 0.302% [at 42.5 µM]; for `O=C(Cl)OCc1ccccc1`: 0.894%. Take `ClC(Cl)(Cl)Cl`: the “caspase-3/7 activation” value is -0.907%. The same measure for `OCC(Cl)CCl` (stereo not given): -0.254%; for `NC1(c2ccccc2)CCCCC1`: 0.182%; for `NC(=O)CS(=O)C(c1ccccc1)c1ccccc1` (stereo not given): -0.104% [at 42.5 µM].

In the case of `CNC(=O)NC(O)C(Cl)(Cl)Cl` (stereo not given), the “caspase-3/7 activation” value is 0.406% [at 42.5 µM]. The same measure for `ClCC1CO1` (stereo not given): -0.433%; for `Cc1ccc2cc(C)ccc2c1`: -0.183%. The same measure for `N[C@@H]1C[C@H]1c1ccccc1`: 0.113% [at 42.5 µM]. As for `Cc1ccc(-c2nc3ccc(C)cn3c2CC(=O)N(C)C)cc1`, the “caspase-3/7 activation” value is 1.14% [at 42.5 µM]. The same measure for `CC(=O)CN(CC(C)=O)N=O`: 0.12%. To `O=c1[nH]oc2c1CCNC2` belongs -0.0865% [at 42.5 µM]; to `O=C(O)C(Br)(Br)Br`, -0.0617%. As to `C[C@@H](N)[C@@H](O)c1ccccc1`, the “caspase-3/7 activation” value is -0.0941% [at 42.5 µM].

(Values after PubChem BioAssay (Tox21).)
